Most compounds without a hit are left out; they make up all but 1.5% or so of the library.
mIDH1 inhibitor: inhibitors of human mutant IDH1 R132H | O75874 | 390,000 tested, 0.093% active | Potency, µM (series often up to 76.6 µM), for the others: at the highest dose activity change, negative = inhibition, hits mostly inhibitors | IDH1-R132H enzyme, NADPH consumption, diaphorase/resazurin fluorescence; also: potency is read from the fitted curve at half-maximal effect; % is scaled to controls: 0 for no effect and ±100 for the full control effect; nearly all actives have a fitted effect of over 65% in size
Target sequence (O75874 whole entry R132H, stated change not applied): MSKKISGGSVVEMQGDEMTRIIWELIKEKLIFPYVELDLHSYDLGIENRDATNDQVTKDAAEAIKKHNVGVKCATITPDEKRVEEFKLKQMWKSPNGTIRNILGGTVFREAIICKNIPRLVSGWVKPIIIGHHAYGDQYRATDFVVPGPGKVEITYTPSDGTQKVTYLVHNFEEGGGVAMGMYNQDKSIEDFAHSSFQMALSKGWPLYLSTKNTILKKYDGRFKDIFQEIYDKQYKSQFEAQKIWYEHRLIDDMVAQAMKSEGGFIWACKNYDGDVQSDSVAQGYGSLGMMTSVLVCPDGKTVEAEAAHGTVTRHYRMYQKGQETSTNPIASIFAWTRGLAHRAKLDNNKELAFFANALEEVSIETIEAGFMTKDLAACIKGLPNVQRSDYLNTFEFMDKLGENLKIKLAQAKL
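IDH1-R132H (0.5 ug/mL dispensed) in pH 7.5 Tris buffer was preincubated 30 min with compound, then given a substrate mix of 0.016 mM NADPH and 2 mM alpha-KG for 80 min at room temperature; remaining NADPH was read by diaphorase/resazurin fluorescence.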
IL2 activator: activates IL-2 in a cell-based reporter assay. IL-2 activation reporter assay, cell-based qHTS; stimulated with anti-CD3/CD4/CD28 beads; in transgenic mouse T cells. activation, % (series mostly up to about 46 µM). 360,000 tested, 0.065% active; in the data active = activation above about 50%; inconclusive = mostly about 30% to 49%; also: 0% is about no effect
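Quantitative HTS in unstimulated transgenic mouse T cells, with memory T cells as non-tolerant control and PMA/ionomycin as tolerance-bypass control. Compound pretreatment lasted 60 minutes before 18 h bead stimulation; EGFP/DsRed fluorescence read.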
gsp agonist: agonists of gsp mutant (McCune-Albright syndrome) | gsp mutant cells, cAMP HTRF, 30 min | Potency, µM (titrated, usually from 76.9 µM), for the others: top-dose activation (cAMP increase), usual class: activators | 340,000 tested, 0.13% active | AID 624287; active = well fitted activation curve with a large enough effect; inconclusive = small, poorly fitted or top-dose-only effect, or another doubt; inactive = no such curve, though single readings can be large or run the other way; cell line not stated here;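 also: phosphodiesterase inhibitor Ro 20-1724 added with compounds to block cAMP breakdown; potency is read from the fitted curve at half-maximal effect; nearly all actives have a fitted effect of over 60% in size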
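Cells stably selected in G418 were plated at 2000/well, grown 16-24 hr, then given compounds in DMSO with the PDE inhibitor […] (300 uM solution added) for 30 min at 37C; cAMP was read by HTRF.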
gsp antagonist: gsp mutant antagonism; gsp-mutant cells, cAMP HTRF, 30 min; Potency, µM (doses to about 76.9 µM), inactives show top-dose activity change, negative = inhibition, most hits filed as inhibitors; 340,000 tested, 0.4% active; AID 624288; calls by dose curve; cell line not stated here;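 also: intracellular cAMP measured with PDE inhibitor Ro 20-1724 present during compound exposure; potency is read from the fitted curve at half-maximal effect; % is scaled to controls: 0 for no effect and ±100 for the full control effect; nearly all actives have a fitted effect of over 65% in size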
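G418-selected cells were plated in DMEM/10% FBS for 16-24 h at 37C, then treated with compounds plus the PDE inhibitor […] (300 uM solution added) for 30 min at 37C. Intracellular cAMP was measured by HTRF after 30 min lysis at room temperature.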
BRCA1 expr act: BRCA1 expression activation | 380,000 tested, 1.1% active | Potency, µM (top dose mostly 46.1 µM), for the others: at the top dose activation, actives largely listed as activators | MCF7-BRCA1-FFLuc reporter, luminescence, 48 h; response scale: scaled: vehicle 0%, 10 µM genistein 100%; also: potency is read from the fitted curve at half-maximal effect; nearly all actives have a fitted effect of over 80% in size
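MCF7-BRCA1-FFLuc, 2000 cells/well; 2 h attach, 37 °C/5% CO2; compound 48 h; luciferase substrate 15 min; luminescence end-point. Norm. to genistein 10 microM max activation and DMSO; concentration-response curves fitted.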
* = called active by the depositor; ? = inconclusive; · = not tested or not shown; [ ] = remark or other dose. Unless noted, calls follow the shape of the dose curve; as a rule, active = well fitted curve in the direction sought with a large enough effect; inconclusive = small, poorly fitted or top-dose-only effect, or another doubt; inactive = no such curve, though single readings can be large; an effect the other way counts as inactive or inconclusive.

SMILES	mIDH1 inhibitor	IL2 activator	gsp agonist	gsp antagonist	BRCA1 expr act
O=C(CN1C(=O)c2ccccc2S1(=O)=O)c1ccccc1	0%	0	-22%	3%	-73%
C/C(=N\NC(=O)c1ccccc1)c1cccc(Br)c1	7%	0	-2%	-4%	10µM*
CCN(Cc1ccc2c(c1)OCO2)C(=O)CSc1nc(C)nc2sc(C)c(C)c12	2%	-1	1%	40µM*	-44%
COc1ccc2[nH]c(=O)c(CN(CC3CCCO3)C(=O)Nc3ccc(F)cc3)cc2c1 (configuration not stated)	3%	-4	11%	32µM*	-93%
O=[N+]([O-])c1cccc(-c2nnc(-c3ccc4c(c3)OCO4)o2)c1	5%	-2	7%[15.4 µM]	5%	2.5µM*
CCCCN(CC)CCCNC(=O)C1CCCN(c2ncnc3c2nc2n3CCCCC2)C1 (configuration not stated)	-5%	·	·	·	·
O=C(N=C1N=C2C=CC=CN2Cc2ccccc21)c1ccc(S(=O)(=O)N2CCOCC2)cc1	6%	0	?	10%	10µM*
COc1ccc(COc2ccc3c(C)cc(=O)oc3c2)cc1	1%	-1	-40%	-16%	2.5µM*
O=C(NCC(=O)N(Cc1ccco1)C(C(=O)NC1CCCC1)c1ccncc1)c1cccs1 (configuration not stated)	-2%	-1	-7%	4%	0%
COCCNC(=O)CSc1nc2cc3c(cc2c(=O)n1Cc1ccc(C(=O)NCCc2ccc(OC)c(OC)c2)cc1)OCO3	39%	·	·	·	·
COC(=O)Cn1c(SCc2ccccc2)nc2ccccc21	1%	1	21%	0%	7.9µM*
COc1ccc(C(=O)Nc2nnc(-c3ccccc3)s2)cc1	19%	0	22%[15.4 µM]	-9%	7.1µM*
Fc1ccc(F)c(C2=NNC(=Nc3ccccc3F)SC2)c1	?	0	-38%	13%	-54%
Cc1ccc(N2C(=O)CS(=O)(=O)C23C(=O)N(Cc2ccccc2C)c2ccccc23)cc1Cl (configuration not stated)	-3%	·	·	·	-2%
Cc1nn(CC2CC2)c(=O)n1-c1ccccc1F	0%	0	-5%	-7%	-3%
CCc1nc2oc3ccc(C)cc3c(=O)c2cc1C(=O)OC	6%	3	-1%[15.4 µM]	38%	6.3µM*
O=C(Cc1ccccc1Cl)NO	·	·	·	·	29%
Cc1cc(Cl)ccc1OCc1nnc(-c2ccccc2C)o1	-5%	0	-3%[15.4 µM]	-3%	10µM*
Cc1ccc(SCC(=O)c2ccc[nH]2)cc1	10%	2	2%[15.4 µM]	11%	3.2µM*
Cc1cc(NC(=O)c2cccc(Cl)c2)n[nH]1	-12%	0	26%	2%	4µM*
Cc1oc2cc3oc(=O)c(CCC(=O)NC4CC4)c(C)c3cc2c1C	4%	0	·	?	6.3µM*
Cc1ccc(NC(=O)c2cccc(Cl)c2)nc1	2%	-1	-75%	-1%	?
N/C(=N\OC(=O)c1ccco1)c1ccc(Br)cc1	4%	0	2%	-6%	2.5µM*
Fc1ccc(-c2nnc(-c3ccc(Cl)cc3Cl)o2)cc1	6%	2	?	-3%	?
COc1ccccc1CC(=O)c1ccc(OCc2ccccc2)cc1	-2%	-3	-18%	1%	8.9µM*
SMILES	mIDH1 inhibitor	IL2 activator	gsp agonist	gsp antagonist	BRCA1 expr act
COc1ccc(Cc2nnc(-c3ccccc3)o2)cc1	16%	0	-21%	10%	13µM*
c1nc(SSc2ncc3n[nH]nc3n2)nc2n[nH]nc12	·	·	·	·	11%
COc1ccccc1/C=C/c1nc(C#N)c(N2CCN(C)CC2)o1	2%	·	·	·	0%
COc1ccc(C(=O)N2c3ccc(C)cc3C(C)(c3ccccc3)CC2(C)C)cc1 (configuration not stated)	-3%	·	·	·	·
N#Cc1ccc(-c2ccc(OCC(=O)NN=Cc3ccncc3)cc2)cc1	0%	-4	8%	35µM*	-10%
Oc1ccc(/C=N/Nc2ccc(C(F)(F)F)cn2)cc1	12%	4	-13%	-3%	6.3µM*
N/C(=N\OC(=O)Cc1ccccc1)c1ccccc1Cl	-11%	1	-57%	10%	14µM*
COc1ccc(C2C(C(=O)Nc3ccccc3)=C(C)Nc3nc(-c4ccccc4)nn32)cc1OC (configuration not stated)	0%	·	·	·	·
Cc1ccc(N2C(=O)c3cccc4c(N)ccc(c34)C2=O)c2cccnc12	3%	317*	27%	13%	-44%
CC1CCN(c2oc(-c3ccccc3Cl)nc2C#N)CC1	8%	0	-2%	-7%	6.3µM*
Nc1ccc2c(c1)C1(CCC2)NC(=O)NC1=O (configuration not stated)	0%	-1	-16%	·	2%
O=C(Nc1cccc(Cl)c1)OCc1cncs1	11%	0	4%	15%	32%
N#Cc1nc(-c2ccc(Cl)cc2)oc1NCCc1ccccn1	7%	-1	-21%	5%	3.5µM*
Cc1cc(C(=O)NCc2cccs2)ccc1[N+](=O)[O-]	2%	3	8%	-2%	17%
O=C(c1cc(-c2ccccc2Cl)on1)N1CCN(C(=O)c2ccco2)CC1	15%	-1	-25%	-2%	72%
Cc1ccc(Nc2nc(C)cs2)cc1	-3%	-3	16%	-3%	2.5µM*
CCCCC1CC2=C(C(=O)OC(C)(C)O2)C(c2ccc3ccccc3c2)O1 (configuration not stated)	·	0	·	·	-20%
O=c1c2ccccc2nc2n1CCCCC2	9%	0	-7%	19%	6%
O=C(N/N=C/c1ccc(Cl)s1)c1ccccc1[N+](=O)[O-]	4%	0	-31%[15.4 µM]	-2%	-30%
O=C(Nc1nnc(CC2=CCCCC2)s1)c1cccs1	-1%	1	0%	12%	6.3µM*
COCCNc1oc(-c2ccc(Cl)cc2)nc1C#N	5%	-1	10%[15.4 µM]	2%	5.6µM*
CC(C)Cc1ccc(-c2ccc3nccn3c2)cc1	·	-1	·	·	14µM*
COC(=O)CSc1ncc2c(n1)-c1ccccc1N(Cc1cccc(F)c1)S2(=O)=O	0%	·	·	·	·
CC(C)(C)n1cnc2cc(NCc3cccs3)ccc21	14%	-1	-27%	-4%	16%
COc1ccc(CCN2C(=O)NC(NC(=O)c3ccccc3OC)(C(F)(F)F)C2=O)cc1OC (configuration not stated)	-9%	·	·	·	-6%
COc1ccc(C(C(=O)Nc2ccc(F)cc2)N2CCN(CC(=O)N3CCCC3)CC2)cc1 (configuration not stated)	·	0	·	·	·
COc1ccc(OC)c(NC(=O)c2cccc(N3C(=O)C4C5C=CC(C6CC56)C4C3=O)c2)c1 (configuration not stated)	-7%	0	-48%	28µM*	-19%
CC(C)N1CC(O)=C(c2nc3ccccc3[nH]2)C1=N	-1%	-3	-44%	-14%	8.9µM*
C=CCn1c(C)nc2c(sc3nc4c(cc32)COC(C)(C)C4)c1=O	-2%	0	-5%	-5%	6.3µM*

Assay outcomes from PubChem.
